The values that follow come from PubChem BioAssay (NCI).

Molecules are shown by their SMILES. About 83,000 compounds went through this panel and 20% of them were active in at least one assay; those are over-represented in the sample as a whole.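 In brief: 96-well plates, 48 h treatment, single concentration, percent growth endpoint.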 Values without a mark were called inactive. Calls of active or inactive are those of the source. How the source made its calls: active means growth percent below 10; inactive means the rest.

Assay in all cases: NCI-60 one-dose screen, 48 h (100 = growth as untreated, 0 = no growth, -100 = all killed)
The test system of one assay is SK-MEL-2 melanoma. The following applies: 10 µM unless noted.
A further assay relates to EKVX NSCLC. The conditions noted are these: 10 µM unless noted.
Another assay concerns SN12C renal. The following applies: 10 µM unless noted.
In the next assay the test system is UO-31 renal. The conditions noted are these: 10 µM unless noted.
The test system of another assay is TK-10 renal. The following applies: 10 µM unless noted.
The test system of another assay is ACHN renal. The following applies: 10 µM unless noted.
In a further assay the test system is CAKI-1 renal. The following applies: 10 µM unless noted.
For another assay, the system named is A498 renal. The conditions noted are these: 10 µM.
The test system of a further assay is HL-60(TB) leukemia. The following applies: 10 µM unless noted.
In a further assay the test system is CCRF-CEM leukemia. The conditions noted are these: 10 µM unless noted.

Turning to `COc1ccc(S(=O)(=O)N(Cc2ccc3c(c2)C=CC(C)(C)O3)c2ccccc2)cc1OC`, the growth in the assay with SK-MEL-2 melanoma was 97.1%; in the assay on EKVX NSCLC, 58.1%; in the assay with SN12C renal, 95.9%; in the assay with UO-31 renal it was 67.4%; in the assay with TK-10 renal, 102%; in the assay with ACHN renal, 61.3%. Besides, the growth with CAKI-1 renal was 61.7%; with A498 renal, 77.8%; with HL-60(TB) leukemia, 70.6%; in the assay on CCRF-CEM leukemia, 72%.
For the compound `COc1ccc(/C=C\c2cc(OC)c(OC)c(OC)c2)cc1OCC(=O)Nc1nc2ccc(OC(F)(F)F)cc2s1`, the growth in the assay on SK-MEL-2 melanoma was 15.6%; with EKVX NSCLC, 77%; in the assay on SN12C renal, 49.7%; in the assay on UO-31 renal, 25.4%; with TK-10 renal, 47%; in the assay on ACHN renal it was 43.5%. For the same compound, the growth in the assay with CAKI-1 renal is 35.2%; in the assay with A498 renal, 30.2%; in the assay with HL-60(TB) leukemia it was 52.3%; in the assay on CCRF-CEM leukemia, 28.2%.
In the case of `CC(=O)Nc1ccc(NC(=O)c2ccc([As](O)O)cc2)cc1`, the growth in the assay on SK-MEL-2 melanoma is 96%; in the assay with EKVX NSCLC, 110%; with SN12C renal, 93.9%; with UO-31 renal it was 69.4%; with TK-10 renal, 136%; in the assay with ACHN renal it was 105%. For the same compound, the growth in the assay with CAKI-1 renal was 107%; in the assay on A498 renal it was 133%; in the assay on HL-60(TB) leukemia it was 44.5%; in the assay on CCRF-CEM leukemia it was 47.7%.
Regarding `C1CCC([PH+](C2CCCCC2)C2CCCCC2[PH+](C2CCCCC2)C2CCCCC2)CC1.O=C(C1[CH-]CCCC1)C1CCCC[N-]1.[Au]` (stereo not given), the growth is -52.6% (active) with SK-MEL-2 melanoma; -53.2% (active) with EKVX NSCLC; -52.3% (active) with SN12C renal; -87.9% (active) in the assay with UO-31 renal; -47.7% (active) in the assay with TK-10 renal; -74.6% (active) in the assay with ACHN renal. In addition, the growth in the assay on CAKI-1 renal was -57.4% (active); in the assay on A498 renal, -51.3% (active); with HL-60(TB) leukemia, -39.2% (active); in the assay with CCRF-CEM leukemia, 2.64% (active).
Regarding `CC12CCC=CC1CCC1C2CCC2(C)C(c3ccc(=O)oc3)CCC12O` (stereo not given), the growth is -34.4% (active) in the assay on SK-MEL-2 melanoma; -90.1% (active) with EKVX NSCLC; -18.8% (active) in the assay with SN12C renal; -94.5% (active) in the assay on UO-31 renal; -69.8% (active) with TK-10 renal; -89.9% (active) with ACHN renal. Besides, the growth with CAKI-1 renal was -61.3% (active); with A498 renal it was -19.9% (active); in the assay with HL-60(TB) leukemia, -28% (active); with CCRF-CEM leukemia, -16.6% (active).
Take `CC(=O)c1ccc(C(=O)NCC2CCC3(CC2)OOC2(CCCCC2)OO3)cc1`: the growth in the assay with SK-MEL-2 melanoma was 76.7%; with EKVX NSCLC it was -1.77% (active); in the assay on SN12C renal, 78%; in the assay with UO-31 renal, -78.4% (active); with TK-10 renal, 86.3%; with ACHN renal, 64.6%. Also, the growth with CAKI-1 renal was -29.9% (active); with A498 renal, 89.2%; in the assay on HL-60(TB) leukemia it was 19.6%; in the assay on CCRF-CEM leukemia, 31.9%.
On to `CCCCCCCCOC(=O)CCN1CC1`, for which the growth in the assay on SK-MEL-2 melanoma was 119%; with EKVX NSCLC, 99%; in the assay on SN12C renal, 106%; in the assay with UO-31 renal, 92.8%; with TK-10 renal, 127%; with ACHN renal, 103%. Further, the growth in the assay with CAKI-1 renal is 98.4%; in the assay with A498 renal, 84.2%; in the assay on HL-60(TB) leukemia, 149%; with CCRF-CEM leukemia, 110%.
`CO[C@H]1CC[C@@]2(C)C(=CC[C@@H]3[C@@H]2CC[C@]2(C)C(=O)C(=O)C[C@@H]32)C1`: the growth is 128% in the assay on SK-MEL-2 melanoma; 108% with EKVX NSCLC; 95.5% in the assay on SN12C renal; 86.9% in the assay on UO-31 renal; 117% in the assay with TK-10 renal; 102% with ACHN renal. For the same compound, the growth is 93% in the assay with CAKI-1 renal, 82.1% in the assay with A498 renal, 141% in the assay on HL-60(TB) leukemia and 95.3% with CCRF-CEM leukemia.
Regarding `O=C1C2CC=CCC2C(=O)N1SC(Cl)(Cl)Cl` (stereo not given), the growth in the assay on SK-MEL-2 melanoma was 122%; with EKVX NSCLC it was 121%; in the assay with SN12C renal, 97.4%; in the assay with UO-31 renal, 4.07% (active); in the assay with TK-10 renal, 115%; in the assay with ACHN renal, 72.3%. For the same compound, the growth was 72.8% in the assay with CAKI-1 renal, 139% in the assay on A498 renal, 46.2% in the assay on HL-60(TB) leukemia and 21.6% with CCRF-CEM leukemia.
In the case of `O=C(CC1(O)C(=O)N(Cc2ccccc2)c2ccccc21)c1ccc(C(=O)NCC2CCC3(CC2)OOC2(CCCCC2)OO3)cc1` (stereo not given), the growth in the assay on SK-MEL-2 melanoma was 6.18% (active); in the assay on EKVX NSCLC, -63.3% (active); in the assay on SN12C renal it was -60.9% (active); in the assay on UO-31 renal, -81.2% (active); in the assay with TK-10 renal, -93.2% (active); in the assay with ACHN renal, -87.7% (active). In addition, the growth was -90.4% (active) in the assay with CAKI-1 renal, -88.7% (active) in the assay on A498 renal, -67.4% (active) in the assay with HL-60(TB) leukemia and -41.2% (active) in the assay with CCRF-CEM leukemia.
For the compound `CN(C)CC(C(=O)Cc1ccccc1)c1ccccc1` (stereo not given), the growth in the assay on SK-MEL-2 melanoma was 82.2%; in the assay with EKVX NSCLC it was 110%; in the assay with SN12C renal, 93.6%; in the assay on UO-31 renal, -74% (active); in the assay on TK-10 renal, -38.1% (active); in the assay with ACHN renal, 102%. The growth in the assay on CAKI-1 renal is 82.1%; with A498 renal, 90.5%; in the assay on HL-60(TB) leukemia, 66.3%; with CCRF-CEM leukemia, 67.1%.
As to `CC(=O)O[C@@H]1CC[C@]2(C)[C@H]3CC[C@]4(C)C(=O)CC[C@H]4[C@@H]3C[C@@H]3SC(N)=N[C@@]32C1`, the growth in the assay with SK-MEL-2 melanoma was 49.8%; in the assay with EKVX NSCLC it was 78.3%; in the assay on SN12C renal it was 77.3%; in the assay on UO-31 renal, 79.3%; in the assay on TK-10 renal, 91.1%; in the assay with ACHN renal, 93.7%. For the same compound, the growth with CAKI-1 renal was 61.1%; in the assay on A498 renal it was 50.7%; in the assay with HL-60(TB) leukemia, 44.5%; in the assay with CCRF-CEM leukemia, 44.2%.
